Unmarked numbers belong to inactive results. For some assays here: Potency and affinity values are given separately. Calls of active or inactive are those of the source. Unless noted, the rule behind the calls is not given here.

Experiment [1] is described as follows: antimalarial activity against Dd2 strain (AID 2302;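 active = growth inhibition above 50% at the single 2 µM test dose, taken to imply half-maximal potency below 2 µM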;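 note: 0% = DMSO untreated growth and 100% = chloroquine plus artemisinin killed control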). The conditions noted are these: P. falciparum Dd2 in RBCs, LDH growth readout, 72 h; at 2 µM; stronger effect = higher value.
Experiment [2] in a line: HepG2 cytotoxicity, primary screen, cytotoxicity control for P. falciparum antimalarial project, cell-based, ATP luminescence (AID 2303;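 active = inhibition above 50%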;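 note: 0% = DMSO wells and 100% = digitonin-killed cells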). The note with it: HepG2 viability, 24-48 h, at 10 µM, stronger effect = higher value.
The target in experiment [3] is L-lactate dehydrogenase (Plasmodium falciparum (isolate CDC / Honduras)) (UniProt Q27743). As to the kind of experiment: PfLDH activity inhibition – cell lysate, 3D7 strain, counter-screen for P. falciparum growth inhibition project (AID 2304).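 Note: 0% = vehicle and 100% = reference inhibitor.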 The conditions noted are these: P. falciparum 3D7 crude extract, LDH APAD/NBT absorbance; at 2 µM; stronger effect = higher value. A general note: Counterscreens check selectivity or assay interference.

Experiment [4] in a line: inhibition of 3D7 malaria parasite growth – strain 3D7 (AID 2306).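 Note: 0% = DMSO wells and 100% = chloroquine plus artemisinin control wells.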 The note with it: P. falciparum 3D7 erythrocytic growth, LDH absorbance, 72 h; at 2 µM; stronger effect = higher value.
For experiment [5], the target named is Calcium-dependent protein kinase 1 (Plasmodium falciparum (isolate 3D7)) (UniProt P62344). The experiment can be described thus: PfCDPK1 kinase inhibitors, biochemical, TCAMS library (AID 1159585; cut-off not given, nearly all actives have IC50 up to about 0.98 µM;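 note: inhibitors leave more ATP so luminescence rises with inhibition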). The note with it: recombinant PfCDPK1, Kinase-Glo ATP depletion luminescence. Background: Kinase-Glo reads ATP consumption through a luciferase reaction.
Experiment [6] has as its target Plasmodium falciparum protein kinase 6 (PK6, PF3D7_1337100) (UniProt Q8IDW1). As to the kind of experiment: PfPK6 kinase inhibitors, biochemical, TCAMS library (AID 1159586). The conditions noted are these: recombinant PfPK6, Kinase-Glo ATP depletion luminescence.
Experiment [7] has as its target Protein kinase 7 (PK7), Plasmodium falciparum 3D7 (PF3D7_0213400) (UniProt Q7YTF7). As to the kind of experiment: inhibition of Plasmodium PK7 catalytic activity – biochemical, TCAMS antimalarial set, Kinase-Glo luminescence (AID 1159587). The conditions noted are these: recombinant PfPK7, Kinase-Glo ATP depletion luminescence.
Experiment [8] concerns the target Calcium-dependent protein kinase 4 (Plasmodium falciparum (isolate 3D7)) (UniProt Q8IBS5). The experiment can be described thus: PfCDPK4 kinase inhibitors, biochemical, TCAMS library (AID 1159588; cut-off not given, nearly all actives have IC50 up to about 0.91 µM). The note with it: recombinant PfCDPK4, Kinase-Glo ATP depletion luminescence.

Sequence of Calcium-dependent protein kinase 1 (Plasmodium falciparum (isolate 3D7)) (P62344 whole entry, looked up): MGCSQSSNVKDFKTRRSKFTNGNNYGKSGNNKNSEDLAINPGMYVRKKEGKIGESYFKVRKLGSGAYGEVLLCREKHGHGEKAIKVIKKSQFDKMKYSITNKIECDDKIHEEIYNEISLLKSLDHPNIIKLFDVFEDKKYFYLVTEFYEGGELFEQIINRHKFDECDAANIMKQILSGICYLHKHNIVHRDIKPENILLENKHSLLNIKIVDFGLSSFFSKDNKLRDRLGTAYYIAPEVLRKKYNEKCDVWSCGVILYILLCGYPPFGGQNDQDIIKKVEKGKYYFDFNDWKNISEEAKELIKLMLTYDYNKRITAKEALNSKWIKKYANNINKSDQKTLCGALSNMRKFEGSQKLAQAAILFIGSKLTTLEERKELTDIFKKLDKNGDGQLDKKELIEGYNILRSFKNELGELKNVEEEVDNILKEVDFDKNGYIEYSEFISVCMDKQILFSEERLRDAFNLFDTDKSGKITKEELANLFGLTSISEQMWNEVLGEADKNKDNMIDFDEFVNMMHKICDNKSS
Sequence of Calcium-dependent protein kinase 4 (Plasmodium falciparum (isolate 3D7)) (Q8IBS5 whole entry, looked up): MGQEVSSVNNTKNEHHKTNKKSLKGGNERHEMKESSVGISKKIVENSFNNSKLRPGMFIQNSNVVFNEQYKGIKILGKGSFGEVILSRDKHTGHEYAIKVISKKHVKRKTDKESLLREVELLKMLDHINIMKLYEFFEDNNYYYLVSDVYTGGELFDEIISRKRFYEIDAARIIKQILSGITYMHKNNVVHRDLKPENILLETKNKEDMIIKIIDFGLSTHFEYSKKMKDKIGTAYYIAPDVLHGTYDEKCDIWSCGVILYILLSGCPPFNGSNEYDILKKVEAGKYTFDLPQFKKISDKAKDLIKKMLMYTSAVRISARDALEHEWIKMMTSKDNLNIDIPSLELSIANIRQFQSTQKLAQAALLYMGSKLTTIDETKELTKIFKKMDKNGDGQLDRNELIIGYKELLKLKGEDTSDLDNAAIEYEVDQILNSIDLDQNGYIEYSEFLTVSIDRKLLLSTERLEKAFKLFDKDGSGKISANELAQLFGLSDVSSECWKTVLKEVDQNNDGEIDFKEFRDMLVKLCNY
Sequence of Protein kinase 7 (PK7), Plasmodium falciparum 3D7 (PF3D7_0213400) (Q7YTF7 1-343): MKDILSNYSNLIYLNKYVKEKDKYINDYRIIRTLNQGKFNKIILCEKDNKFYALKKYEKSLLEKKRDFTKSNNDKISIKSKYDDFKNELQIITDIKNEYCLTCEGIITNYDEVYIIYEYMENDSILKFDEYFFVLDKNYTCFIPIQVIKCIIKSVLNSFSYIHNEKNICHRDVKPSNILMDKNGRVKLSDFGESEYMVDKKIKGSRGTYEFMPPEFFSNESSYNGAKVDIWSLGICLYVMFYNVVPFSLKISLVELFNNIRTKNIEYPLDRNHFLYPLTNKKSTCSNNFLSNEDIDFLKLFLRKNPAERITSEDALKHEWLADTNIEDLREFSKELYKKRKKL
Sequence of L-lactate dehydrogenase (Plasmodium falciparum (isolate CDC / Honduras)) (Q27743 whole entry, looked up): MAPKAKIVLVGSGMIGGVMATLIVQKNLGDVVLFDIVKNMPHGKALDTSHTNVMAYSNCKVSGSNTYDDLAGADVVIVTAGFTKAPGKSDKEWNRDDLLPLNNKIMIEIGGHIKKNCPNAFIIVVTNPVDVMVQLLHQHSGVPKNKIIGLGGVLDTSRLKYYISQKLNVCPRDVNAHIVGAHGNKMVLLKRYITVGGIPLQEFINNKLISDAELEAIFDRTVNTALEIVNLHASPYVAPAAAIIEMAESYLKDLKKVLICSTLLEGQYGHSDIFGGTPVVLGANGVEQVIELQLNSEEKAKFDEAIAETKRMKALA
Sequence of Plasmodium falciparum protein kinase 6 (PK6, PF3D7_1337100) (Q8IDW1 1-305): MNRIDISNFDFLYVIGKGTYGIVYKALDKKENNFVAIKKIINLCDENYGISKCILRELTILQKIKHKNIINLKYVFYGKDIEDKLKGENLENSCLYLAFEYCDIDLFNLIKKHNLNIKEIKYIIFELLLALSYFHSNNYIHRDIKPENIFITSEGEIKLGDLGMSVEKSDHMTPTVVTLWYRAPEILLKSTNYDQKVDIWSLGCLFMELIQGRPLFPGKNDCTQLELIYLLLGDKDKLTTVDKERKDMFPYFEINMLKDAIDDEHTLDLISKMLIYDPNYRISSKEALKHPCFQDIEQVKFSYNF

Turning to `COc1ccc(-n2ccnc2)cc1CNC1CCN(CC2Cn3c(=O)ccc4ccc(F)c2c43)CC1` (configuration not stated), the growth inhibition in experiment [1] was 18%; in experiment [4], 99% (active). Moreover, the inhibition (in general, the drop in the measured response relative to a control, in per cent) in experiment [2] was 25%; in experiment [3], -1%. Moreover, the result in experiment [5], in experiment [6], in experiment [7] and in experiment [8] was inactive.
Take `Cc1ccc(Cn2cnc(N3CC(C)NC(C)C3)cc2=O)cc1NC(=O)Nc1ccc(-c2ccccc2)cc1` (configuration not stated): the figures for the growth inhibition in experiment [1] and in experiment [4] were 15% and 96% (active), respectively. Moreover, the inhibition in experiment [2] was 18%; in experiment [3], 4%. For the same molecule, the outcome in experiment [5], in experiment [6], in experiment [7] and in experiment [8] was inactive.
For `CC(=O)Nc1cccc(C(=O)Nc2ccc(-c3cccc(-c4nc5c(C)cccc5[nH]4)c3)cc2)c1`, the values for the growth inhibition in experiment [1] and in experiment [4] were 50% (active) and 100% (active), respectively. The inhibition in experiment [2] is 86% (active); in experiment [3] it was -4%. Further, the outcome in experiment [5], in experiment [6], in experiment [7] and in experiment [8] was inactive.
As for `N#Cc1ccc(-c2ccc(C(=O)NC3CCN(CCN4CCC(c5cn(CCOC6CCCCO6)c6ccccc56)CC4)CC3)cc2)cc1` (configuration not stated), the values for the growth inhibition in experiment [1] and in experiment [4] were 86% (active) and 99% (active), respectively. Moreover, the inhibition in experiment [2] was 48%; in experiment [3] it was 2%. Besides, the result in experiment [5], in experiment [6], in experiment [7] and in experiment [8] was inactive.
Take `NCc1cccc(-c2ccc3ccnc(N)c3c2)c1`: the figures for the growth inhibition in experiment [1] and in experiment [4] were 96% (active) and 101% (active), respectively. Further, the inhibition in experiment [2] was 7%; in experiment [3], 0%. Also, the outcome in experiment [5], in experiment [6], in experiment [7] and in experiment [8] was inactive.
On to `Cc1[nH]c(C)c(C2CCC(c3ccc(Cl)cc3)CC2)c(=O)c1Cl` (configuration not stated), for which the growth inhibition in experiment [1] is 97% (active); in experiment [4], 98% (active). The inhibition in experiment [2] is 37%; in experiment [3] it was -9%. The outcome in experiment [5], in experiment [6], in experiment [7] and in experiment [8] was inactive.
`O=C(Nc1ccc(-c2csc(-c3nc4ccccc4[nH]3)c2)cc1)Nc1ccc(F)c(F)c1F`: the growth inhibition in experiment [1] was 64% (active); in experiment [4], 100% (active). In addition, the values for the inhibition in experiment [2] and in experiment [3] were 67% (active) and 2%, respectively. In addition, the outcome in experiment [5], in experiment [6], in experiment [7] and in experiment [8] was inactive.
Turning to `Cc1cc(OCC2CCN(c3ncc(C(=O)NC4CC4)cc3Cl)CC2)ccc1F`, the growth inhibition in experiment [1] and in experiment [4] was 96% (active) in each case. In addition, the inhibition is 16% in experiment [2] and 5% in experiment [3]. In addition, the result in experiment [5], in experiment [6], in experiment [7] and in experiment [8] was inactive.
Regarding `CC(C)C[C@@H](C(=O)Nc1ccc(Cc2ccc(NC(=O)[C@H](CC(C)C)N(C)C(=O)OC(C)(C)C)cc2)cc1)N(C)C(=O)OC(C)(C)C`, the growth inhibition in experiment [1] was 57% (active); in experiment [4], 92% (active). In addition, the inhibition was 17% in experiment [2] and 2% in experiment [3]. For the same molecule, the outcome in experiment [5], in experiment [6], in experiment [7] and in experiment [8] was inactive.
On to `COc1ccccc1CNC(=O)CCn1c(=O)[nH]c2ccsc2c1=O`, for which the values for the growth inhibition in experiment [1] and in experiment [4] were 75% (active) and 85% (active), respectively. In addition, the inhibition in experiment [2] is -5%; in experiment [3] it was -7%. Besides, the result in experiment [5], in experiment [6], in experiment [7] and in experiment [8] was inactive.
`Cc1ccc(C)c(NC(=O)NC2CCN(c3ccnc(Nc4ccc(F)cc4)n3)C2)c1` (configuration not stated): the growth inhibition in experiment [1] is 74% (active); in experiment [4] it was 100% (active). The inhibition in experiment [2] is -2%; in experiment [3], -3%. Moreover, the result in experiment [5], in experiment [6], in experiment [7] and in experiment [8] was inactive.
In the case of `CN1CCN(c2ccnc3cc4c(cc23)N(Cc2ccccc2)CC4)CC1`, the values for the growth inhibition in experiment [1] and in experiment [4] were 27% and 94% (active), respectively. Moreover, the inhibition in experiment [2] was -2%; in experiment [3], -3%. Besides, the result in experiment [5], in experiment [6], in experiment [7] and in experiment [8] was inactive.
For `NS(=O)(=O)c1cccc(-c2ccc3ncc(N4CCOCC4)nc3c2)c1`, the growth inhibition in experiment [1] was 74% (active); in experiment [4] it was 96% (active). Besides, the inhibition was 17% in experiment [2] and -4% in experiment [3]. In addition, the outcome in experiment [5], in experiment [6], in experiment [7] and in experiment [8] was inactive.
On to `COc1ccc(OC)c(-c2ccc(O)c(CNCC(C)c3ccccc3)c2)c1` (configuration not stated), for which the growth inhibition in experiment [1] was 96% (active); in experiment [4], 98% (active). For the same molecule, the values for the inhibition in experiment [2] and in experiment [3] were 26% and -2%, respectively. Besides, the outcome in experiment [5], in experiment [6], in experiment [7] and in experiment [8] was inactive.
On to `CC(C)C[C@H]1C(=O)N[C@H](C2Cc3ccccc3C2)C(=O)N1[C@@H](C(=O)Nc1ccccc1OCc1ccccc1)c1ccc(F)cc1F`, for which the results for the growth inhibition in experiment [1] and in experiment [4] were 67% (active) and 90% (active), respectively. For the same molecule, the inhibition was 12% in experiment [2] and 5% in experiment [3]. Moreover, the result in experiment [5], in experiment [6], in experiment [7] and in experiment [8] was inactive.
In the case of `N#Cc1cccc(C(=O)Nc2cccc(-c3ccc(C(=O)NCCCN4CCOCC4)cc3)c2)c1`, the growth inhibition in experiment [1] was 21%; in experiment [4], 96% (active). The inhibition in experiment [2] was 21%; in experiment [3] it was -8%. The outcome in experiment [5], in experiment [6], in experiment [7] and in experiment [8] was inactive.
On to `O=C(Nc1ccc([N+](=O)[O-])cc1Cl)c1cc2ccccc2cc1O`, for which the growth inhibition in experiment [1] was 28%; in experiment [4], 94% (active). Besides, the inhibition in experiment [2] is 6%; in experiment [3], 0%. For the same molecule, the outcome in experiment [5], in experiment [6], in experiment [7] and in experiment [8] was inactive.
Consider `COC(=O)c1ccc(-c2ccc(C(=O)NCC3CCN(c4nc(N)c5cc(OC)c(OC)cc5n4)CC3)cc2)cc1`, for which the results for the growth inhibition in experiment [1] and in experiment [4] were 100% (active) and 98% (active), respectively. The inhibition was 53% (active) in experiment [2] and -4% in experiment [3]. In addition, the result in experiment [5], in experiment [6], in experiment [7] and in experiment [8] was inactive.
On to `COc1cc(C2=NN(S(=O)(=O)c3c(Cl)cc(Cl)cc3Cl)CCCC2)ccc1Cl`, for which the growth inhibition in experiment [1] was 97% (active); in experiment [4] it was 98% (active). Besides, the inhibition in experiment [2] was 3%; in experiment [3] it was -1%. Moreover, the outcome in experiment [5], in experiment [6], in experiment [7] and in experiment [8] was inactive.

Source of the values: PubChem BioAssay.
